ATXN2 expr inh: reduces ATXN2 reporter expression in HEK-293 cells. AID 1745845. Potency, µM (top dose mostly 57 µM), for inactives: at the top dose activity change, negative = inhibition, usual class: inhibitors. 360,000 tested, 0.72% active. HEK-293 ATXN2-luciferase reporter, luminescence, 24 h; further: on the % scale 0 is the no-effect control and ±100 the full control effect; nearly all actives have a fitted effect of over 55% in size
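qHTS (up to 57 uM final) was run with 24 h compound exposure of reporter cells at 37 °C. Each well was multiplexed: SteadyGlo luminescence measured ATXN2-luciferase expression after a fluorogenic Gly-Phe-AFC viability readout (25 uM final).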
KB-V1 MDR tox: KB-V1 MDR subline cytotoxicity; AID 1347076; KB-V1 MDR cells viability, CellTiter-Glo, 72 h; Potency, µM (titrated, usually from 46.1 µM), usual class: cytotoxic; 400,000 tested, 3.4% active; further: on the % scale 0 is the no-effect control and ±100 the full control effect; nearly all actives have a fitted effect of over 60% in size
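In this primary screen, KB-V1 cells overexpressing P-gp are incubated with library compounds (lowest to highest concentration) for 72 h at 37 degrees C before a luminescent ATP viability read.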
KB-3-1 tox: KB-3-1 parental cell cytotoxicity; KB-3-1 viability, CellTiter-Glo ATP luminescence, 72 h; Potency, µM (top dose mostly 46.1 µM), hits mostly cytotoxic; 400,000 tested, 1.4% active; AID 1347075; further: on the % scale 0 is the no-effect control and ±100 the full control effect; nearly all actives have a fitted effect of over 60% in size
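Parental KB-3-1 adenocarcinoma cells in phenol-red-free DMEM with 10% FBS were pin-treated with compounds at several concentrations, incubated 72 h at 37 °C, and viability read by CellTiter-Glo luminescence; concentration-effect curves were fitted after normalization.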
TGFb SMAD3 inh: inhibitors of TGF-b signaling | 410,000 tested, 1.2% active | HepG2 CAGA-GFP TGF-b/SMAD3 reporter, GFP fluorescence, 18 h; TGF-beta stimulated, 500 pg/mL final | Potency, µM (doses to about 46.1 µM), for inactives: top-dose activity, negative = inhibition, hits mostly inhibitors; further: on the % scale 0 is the no-effect control and ±100 the full control effect; nearly all actives have a fitted effect of over 65% in size
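GFP signal (ex488/em500-530) from TGF-beta-stimulated HEPG2 CAGA-GFP cells, 500 pg/mL final, 18 h at 37 degrees C in DMEM plus 1% FBS, normalized to unstimulated and DMSO-stimulated controls.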
S2 tox: viability counter-screen for ATXN expression inhibitors | S2 cells (HEK-293 line with an ATXN2-luciferase reporter) viability, CellTiter-Fluor protease fluorescence, 24 h | 400,000 tested, 0.49% active | Potency, µM (doses to about 56.7 µM), most hits filed as cytotoxic; further: nearly all actives have a fitted effect of over 40% in size
HepG2 tox: HepG2 cytotoxicity, counter-screen for TGF-b inhibitors; HepG2 CAGA-GFP viability, ATP luminescence, 18 h; Potency, µM (top dose mostly 46.1 µM), inactives show at the highest dose activity change, negative = cytotoxicity, hits mostly cytotoxic; 410,000 tested, 0.76% active
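HepG2 CAGA-GFP cells (1000/well, DMEM with 1% FBS) received compound, then TGF-beta at 500 pg/mL final, and were incubated 18 hours at 37 degrees C. Viability was read by CellTiter-Glo luminescence. Media-only wells were set as complete cell-killing and DMSO as no toxicity.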
The depositor's hits bear a star; i = inactive; ? = inconclusive; . = no result given. A selection: hits, their analogues and other compounds. The true share with any hit is near 5.9%. The call rests on the fitted dose curve; in most records, active means well fitted curve in the direction sought with a large enough effect; inconclusive means small, poorly fitted or top-dose-only effect, or another doubt; inactive means no such curve, though single readings can be large; an effect the other way counts as inactive or inconclusive. Potency means the concentration at half of the fitted maximal effect.

SMILES	ATXN2 expr inh	KB-V1 MDR tox	KB-3-1 tox	TGFb SMAD3 inh	S2 tox	HepG2 tox
COC(=O)/C(=C\Nc1ccc(OC)cc1)NC(=O)c1ccc(Cl)cc1Cl	2%	i	?	-6%	i	3%
CCOc1ccccc1NC(=O)C(OC(=O)c1ccc(CC)cc1)c1ccccc1 (stereo not given)	-5%	i	?	-2%	i	9%
OCCNc1nc(Nc2ccccc2)nc2ccccc12	-12%	?	i	?	i	-5%
CCN1CCOC(CC(=O)Nc2ccc([N+](=O)[O-])cc2)C1=O (stereo not given)	23%	i	i	0%	i	20µM*
COc1cc2nc(SCc3ccc(C)cc3)n3nc(CCn4nc(C)cc4C)nc3c2cc1OC	5%	i	i	21%	i	-13%
O=C(Nc1nc2c(s1)CCCC2)c1ccc(S(=O)(=O)N2CCCc3ccccc32)cc1	-24%	2.6µM*	5.8µM*	?	i	-10%
O=C(Nc1nnc(-c2ccncc2)o1)c1ccc(Br)s1	-34%	?	21µM*	-17%	i	-49%
CCc1ccc(NS(=O)(=O)c2ccc3oc(=O)c4ncn(CC)c4c3c2)cc1	?	i	i	?	?	-91%
CC1=C(C(=O)Nc2ccc(C)cc2C)C(c2cccs2)n2nc(SCc3ccc(Cl)cc3)nc2N1 (stereo not given)	0%	?	i	9%	i	2%
COc1ccc(-n2cnc3cc(NC(=O)c4ccco4)ccc32)cc1	17%	16µM*	?	?	i	1%
COc1ccc(C2NC(=O)NC3=C2CCc2ccccc23)cc1 (stereo not given)	-4%	13µM*	18µM*	?	i	-22%
CC(=O)N1CCc2cc(CNS(=O)(=O)c3ccccc3C(F)(F)F)ccc21	.	.	.	1%	.	-22%
COc1ccc(N2CCN(C(=O)CSc3nnc(-c4cc5ccccc5cc4O)n3C)CC2)cc1	-16%	2.3µM*	18µM*	?	i	-27%
O=C(CSc1nc2c([nH]c3ccccc32)c(=O)n1-c1ccc(F)cc1)N1CCCCCC1	2%	i	i	1%	i	-33%
Cc1nc(SCC(=O)N2CCN(c3ccccn3)CC2)c(C#N)c(C)c1C	-16%	7.3µM*	i	3%	i	8%
O=C(CN1CCCc2ccccc21)N/N=C/c1ccc(F)cc1F	12%	i	i	-5%	i	-3%
CCOC(=O)N1CCN(c2c(F)cc3[nH]c(=S)[nH]c3c2Br)CC1	-16%	8.2µM*	?	-1%	i	-16%
COC(=O)c1c(-c2ccc(C)cc2)csc1NC(=O)Cc1ccc(OC)c(OC)c1	-26%	2.6µM*	?	?	i	3%
O=[N+]([O-])c1ccc(OCC2CC(c3ccccc3)=NO2)cc1 (stereo not given)	26%	i	i	0%	i	-30%
COc1cccc(NC(=O)c2ccc(CN3CCN(c4ccccc4)CC3)cc2)c1	.	?	8.9µM*	-16%	.	-23%
Cc1ccc2oc(C(=O)Nc3c(C(=O)Nc4cccc(Cl)c4)oc4ccccc34)cc(=O)c2c1	3%	i	?	-20%	i	-36%
O=C(Nc1ccncc1)c1cc(-c2cccc(Br)c2)nc2ccccc12	?	?	21µM*	0%	?	-38%
COC(=O)c1ccc(N=c2sc(C(=O)OC)cc(=O)n2C)cc1	8%	?	i	2%	i	-13%
Cc1cc(C)c2c(=O)cc(CSCC(=O)Nc3ccccc3Cl)[nH]c2c1	-8%	i	i	0%	?	0%
Cc1cc(C)n2nc(SCc3nnc(-c4ccccc4Br)o3)nc2n1	-3%	13µM*	i	5%	i	2%
SMILES	ATXN2 expr inh	KB-V1 MDR tox	KB-3-1 tox	TGFb SMAD3 inh	S2 tox	HepG2 tox
CC(=O)N1N=C(c2cccc([N+](=O)[O-])c2)OC1c1ccc(Cl)cc1Cl (stereo not given)	-21%	21µM*	i	-16%	i	0%
O=C(CSc1nc2ccccc2nc1Cc1ccccc1)Nc1ccc2c(c1)OCO2	.	i	?	11%	.	4%
COc1ccc(C(=O)CSc2nc(C(C)(C)C)nc3ccccc23)cc1	-23%	i	i	20µM*	i	-31%
O=C(NC(c1ccc(-c2ccccc2)cc1)c1cnccn1)C1CCN(CCOc2ccc(F)cc2)CC1 (stereo not given)	?	i	?	13µM*	?	18µM*
COc1cccc(C2=Cc3ccc(F)cc3C(CC(C)=O)N2c2ccc(-c3cncnc3)cc2)c1 (stereo not given)	-20%	?	?	.	?	.
Cc1ccc(Cl)cc1N1CCN(C(=O)CCS(=O)(=O)c2ccc3c(c2)oc(=O)n3C)CC1	-2%	7.3µM*	i	-21%	i	-4%
C=CCN1CC(c2nc3ccccc3n2CCOc2ccccc2)CC1=O (stereo not given)	-5%	15µM*	i	-7%	i	1%
CC(=O)c1cccc(NC(=O)C2Cc3c(-c4ccccc4)ccnc3O2)c1 (stereo not given)	-23%	i	i	3%	?	-48%
COc1cccc(OCc2cc(=O)n3cc(C)sc3n2)c1	25%	i	i	-1%	i	-8%
O=c1[nH]c(=O)n(CCCc2ccccc2)cc1-c1ccccc1	4%	13µM*	i	-11%	i	4%
O=C(/C=C/c1ccccc1[N+](=O)[O-])c1ccc(F)cc1	20%	23µM*	?	-9%	i	-7%
CC(C)Oc1ccc(C(=O)Nc2ccc(Cl)c(S(=O)(=O)Nc3ccc(Cl)cc3)c2)cc1	?	5.8µM*	?	?	?	-8%
c1cc(-c2cc3nc(NC4CCCCC4)ccn3n2)ccc1OCCN1CCOCC1	?	?	?	11µM*	25µM*	-72%
O=C1Nc2ccc(Br)cc2C12NNc1ccccc1O2 (stereo not given)	?	i	?	-10%	25µM*	-105%
Cc1cc(C)c(C#N)c(Sc2nc(C)c([N+](=O)[O-])c(C)c2C#N)n1	22µM*	i	?	?	20µM*	13µM*

High-throughput results (PubChem)
